CHO-K1 Ca antag: nonselective inhibitor or artifact in parental CHO-K1 cells. ATP-induced calcium, Fluo-8 fluorescence. hit rate 0.6% among 360,000. inhibition, % at 3 µM;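 active = inhibition above a per-plate cutoff, the plate's mean sample inhibition plus 3 SD, cut at about 24% in these data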;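 also: 0% = DMSO plus EC80 ATP and 100% = DMSO alone without ATP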
M1 ag parental: counter-screen for M1 agonists: effect in parental CHO-K1 cells; Fluo-8 calcium fluorescence; scaled to maximal ATP response, vehicle zero; activation, % at 3 µM; hit rate 0.48% among 360,000; AID 602248, 2012; in the data active = activation above about 15%;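 also: untransfected CHO-K1 host cells lacking M1 receptor as counterscreen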
M4 ag: human M4 muscarinic receptor agonists, primary screen, CHO-K1 cells, Fluo-8 calcium fluorescence; Muscarinic acetylcholine receptor M4 (Homo sapiens), P08173; hit rate 0.14% among 360,000; activation, % at 3 µM; CHO-K1 hM4/Gqi5; vehicle 0%, full acetylcholine response 100%; AID 624127, 2012;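 active = activation above the run mean over all test wells plus 3 SD, cut at about 32% in these data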;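 also: peak over basal fluorescence ratio per well then scaled between controls; 0% = DMSO wells and 100% = acetylcholine at EC100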
Target sequence (P08173 whole entry, looked up): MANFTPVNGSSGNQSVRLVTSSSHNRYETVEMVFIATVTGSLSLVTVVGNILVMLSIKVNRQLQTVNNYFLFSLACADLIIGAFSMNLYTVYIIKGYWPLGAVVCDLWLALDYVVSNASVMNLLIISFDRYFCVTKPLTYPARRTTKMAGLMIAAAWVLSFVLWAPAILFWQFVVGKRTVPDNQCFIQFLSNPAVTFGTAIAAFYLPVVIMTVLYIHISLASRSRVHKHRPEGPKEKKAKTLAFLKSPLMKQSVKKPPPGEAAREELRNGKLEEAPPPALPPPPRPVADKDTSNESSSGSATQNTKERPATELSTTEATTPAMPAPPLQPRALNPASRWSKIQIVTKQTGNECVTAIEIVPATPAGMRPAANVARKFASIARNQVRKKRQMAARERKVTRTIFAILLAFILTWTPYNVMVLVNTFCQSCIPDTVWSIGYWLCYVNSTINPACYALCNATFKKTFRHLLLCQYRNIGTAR
M4 antag: human M4 muscarinic receptor antagonists, primary screen, CHO cells, Fluo-8 calcium fluorescence; CHO-hM4 cells, ACh EC80; hit rate 0.73% among 360,000; Muscarinic acetylcholine receptor M4 (Homo sapiens), P08173; inhibition, % at 3 µM; AID 624125, 2012;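 active = inhibition above its plate's cutoff, the mean inhibition of sample wells plus 3 SD, cut at about 27% in these data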;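 also: 0% = acetylcholine EC80 with DMSO and 100% = DMSO without agonist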
M4 PAM: human M4 muscarinic receptor positive allosteric modulators, primary screen, CHO-K1 cells, Fluo-8 calcium fluorescence. Muscarinic acetylcholine receptor M4 (Homo sapiens), P08173. CHO-K1 hM4/Gqi5, ACh EC20; 0% = ACh EC20, 100% = maximal ACh. hit rate 0.4% among 360,000. activation, % at 3 µM;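 active = activation above its plate's cutoff, the mean activation of sample wells plus 3 SD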
M1 PAM parental: nonselective calcium activators in parental CHO-K1 cells, primary screen, counter-screen for M1 PAM project, cell-based, Fluo-8 calcium fluorescence, full deck, 1536-well; ATP EC20; 0% at ATP EC20, 100% at ATP max; activation, % at 3 µM; hit rate 0.02% among 360,000; AID 602247, 2012;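 active = activation above the run cutoff, the mean activation of all test compounds plus 3 SD, cut at about 40% in these data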;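 also: peak over basal fluorescence ratio in a 140 s read after ATP addition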
Active calls of the source: *; ! = not confirmed by another sample. Shown are actives, neighbours in structure and some others; about 2% of the full set was active somewhere.

SMILES	CHO-K1 Ca antag	M1 ag parental	M4 ag	M4 antag	M4 PAM	M1 PAM parental
O=C(NC(=S)Nc1ccccc1N1CCCC1)c1ccc(F)cc1	-3.3	0.4	1.1	1.8	-1.2	13.9
COC(=O)CNC(=O)COC(=O)/C=C/c1ccc2ccccc2n1	12.7	16.0*	2.5	-1.5	2.7	3.1
CCCCNC(=O)COCc1cc(-c2ccc3c(c2)OCO3)on1	-5.5	3.9	6.3	-4.9	15.2*	15.2
COc1cc(C2NC(=O)NC(O)(C(F)(F)F)C2C(=O)c2cccs2)ccc1O (stereo not drawn)	-8.8	0.1	1.0	7.2	0.1	5.8
O=C(COC(=O)CCS(=O)(=O)c1ccccc1)Nc1ccc(N2CCCCC2)cc1	-1.9	0.1	4.2	-10.4	23.1*	22.6
COc1cc(C2OCC3C(c4cc(OC)c(OC)c(OC)c4)OCC23)cc(OC)c1OC (stereo not drawn)	-3.5	1.4	1.7	-12.8	12.2	21.3
CCOC(=O)C1CCCN(C(=O)c2cccc(NC(=O)C(CC)CC)c2)C1 (stereo not drawn)	24.0*	-0.3	2.1	-0.3	1.3	-18.5
NC(Cc1ccc(Cl)cc1)c1csc(NC(=O)Nc2ccccc2)n1 (stereo not drawn)	10.3	3.8	28.1	26.8*	-1.7	1.3
COC(=O)c1ccc(CNC(=O)c2cc(COc3cncc(Cl)c3)on2)cc1	0.1	0.8	1.9	-6.3	1.0	-20.5
CNc1ccc(C2(O)C(=O)c3ccccc3C2=O)cc1	3.7	1.1	0.4	4.9	-1.8	10.3
COC(=O)c1nnc(-c2ccccc2)nc1OC	-23.7	0.1	0.2	-6.7	9.6	18.5
CCOc1ccccc1NC(=O)CSc1nnc(NC(=O)c2ccco2)s1	-0.6	0.4	0.8	1.9	21.8*	8.9
O=C(N/N=C/C(Cl)=C/c1ccccc1)c1ccccc1F	-7.5	0.9	2.5	-2.3	-0.4	-23.3
COc1ccc(CNC(=O)C2CCN(S(=O)(=O)c3ccc4c(c3)C(C)(C)C(=O)N4C)CC2)cc1	7.3	0.1	-2.8	100.9*	-20.6	9.6
Cc1ccc(O)c(C(=O)c2cc(C#N)c(=O)n(-c3nccs3)c2)c1	18.8	40.3*	57.4*	25.9	-18.4	-14.9
CC(Oc1ccc(Br)cc1)C(=O)Nc1ccc(S(=O)(=O)NC2=NCCCCC2)cc1 (stereo not drawn)	-3.5	23.2*	39.3*	-3.8	-5.3	-12.2
Cn1c(=O)[nH]c(=O)c2c1nc(N1CCOCC1)n2CCCSc1ncccn1	-5.7	15.6*	-0.1	1.9	-2.8	-0.1
CN(C)CC/C=C1/c2ccccc2COc2ccc(CC(=O)O)cc21	6.4	0.3	0.1	4.4	-3.1	-8.8
C[N+]1(CCCOC(=O)C2(c3ccccc3)CCCC2)CCOCC1	6.7	-0.1	0.6	78.3*	-39.0	-7.0
CN(C)C(C)(C)C#CC(O)(c1ccccc1)c1ccccc1	-9.2	0.3	0.0	52.9*	-25.2	2.6
COc1cccc(NC(=O)CCCn2c(=S)[nH]c3ccccc3c2=O)c1	-5.5	1.7	2.1	-12.5	1.6	13.6
COc1ccccc1Cc1nnnn1CC(=O)O	-24.1	0.1	-0.6	-0.6	7.5	1.1
O=C(O)c1nc2ccccc2nc1C(=O)O	-13.7	0.7	1.3	11.7	4.3	15.9
COc1ccccc1NC(=O)Nc1nc(C(N)Cc2ccccc2)cs1 (stereo not drawn)	-4.1	4.3	13.6	5.3	1.8	14.4
CC(C)NC(=O)c1ccc2c(c1)N(CC(=O)N1CCCC1)C(=O)C(C)(C)O2	-20.0	2.5	1.1	-6.3	4.7	7.7
SMILES	CHO-K1 Ca antag	M1 ag parental	M4 ag	M4 antag	M4 PAM	M1 PAM parental
Cn1c(=O)c2c(nc(SCCN3CCCCC3)n2Cc2ccccc2)n(C)c1=O	-8.1	0.2	-0.7	27.8*	-20.1	9.1
c1ccc(CCNCCOc2ccccc2)cc1	6.4	15.1*	0.7	-4.5	2.6	2.1
CC(O)CNCCNCc1c(OCc2ccccc2)ccc2ccccc12 (stereo not drawn)	-19.1	3.6	9.1	-9.9	4.6	1.3
CC(C)c1c(C(=O)N/N=C/c2ccsc2)nnn1-c1nonc1N	6.0	22.3*	15.7	5.6	-6.5	14.4
CC(=O)OCc1c(C(F)(F)F)nn(C)c1SCc1ccc(Cl)cc1	-1.7	1.1	-3.1	56.0*	-23.9	16.7
CC(NC(=O)NCCCC(=O)O)(C(F)(F)F)C(F)(F)F	25.0*	-0.4	0.9	7.2	6.8	-5.3
O=C(/C=C\NCC(=O)c1ccccc1)c1ccc2ccccc2c1	-8.4	-0.2	1.4	-2.2	7.8	15.0
CC(=O)COC(=O)CNC(=O)c1ccc(Br)cc1	-9.6	0.1	0.8	3.0	26.7	22.3
Cc1occc1C(=O)Nc1sc2c(c1C(N)=O)CCC(C(C)(C)C)C2 (stereo not drawn)	2.3	-0.2	0.7	3.0	29.1*	13.1
COC(=O)c1cccc(/C=N/NC(N)=S)c1O	-14.3	-0.6	-0.9	0.1	-11.1	22.0
COc1ccc([C@@H]2CC=C(C(=O)O)[C@H](c3ccc(C(C)(C)C)cc3)N2S(=O)(=O)c2ccc(C)cc2)cc1OC	-11.4	0.8	1.1	11.9	-8.2	16.8
CCCCOC(=O)/C(=C\c1ccc([N+](=O)[O-])o1)NC(=O)c1ccccc1	-9.5	0.5	1.9	28.6*	-6.7	20.7
Fc1ccccc1C1CCN(Cc2nc(COc3ccccc3)no2)C1 (stereo not drawn)	-11.9	0.2	0.0	16.0	-11.2	9.8
COc1ccc(N2CCN(C(=O)CCc3ccc(S(=O)(=O)NCC(C)C)cc3)CC2)cc1	10.7	7.1	6.2	8.9	-6.3	-4.1
Cc1ccc(Cn2nnc3c(=O)[nH]c(C4CCN(S(=O)(=O)c5ccc(F)cc5)CC4)nc32)cc1	-14.3	0.6	-1.5	32.3*	-30.8	27.5
CN(C)C(CNC(=O)c1ccc(Br)cc1)c1ccco1 (stereo not drawn)	-15.5	0.5	1.2	-9.1	-1.3	0.4
Nc1nc(SCC(=O)Nc2cccc([N+](=O)[O-])c2)n[nH]1	-6.1	-0.3	0.7	-9.1	11.1	-10.6
CC(=NNC(=S)N1CCN(c2ccccn2)CC1)c1nccs1	7.8	0.4	3.5	42.9*	-4.5	6.7
